In PubChem BioAssay (NCI) one finds growth inhibition data, which are given here for 19 molecules.

The panel holds about 79,000 compounds, 15% with a hit somewhere; the sample as a whole holds those more often. Unmarked numbers belong to inactive results. Active and inactive are the calls of the source. No stated cut-off is given here; in the data, active means growth inhibition above about 70%; inactive means the rest.

Test [1] can be described thus: NCI Yeast Anticancer Drug Screen. Data for the rad50 strain (AID 155).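 Further: 0% = growth of vehicle-only cultures of the same strain.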 Particulars: S. cerevisiae rad50 strain growth inhibition; at 50.0 µM; active compounds read high. In a few lines:
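Genetically altered yeast (DNA repair pathway); compound treatment; growth inhibition vs vehicle ctrl.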

Test [2] can be described thus: NCI Yeast Anticancer Drug Screen. Data for the mec2-1 strain (AID 157). The following applies: S. cerevisiae mec2-1 strain, at 50.0 µM, active compounds read high. The gist of the method:
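Strain: mec2-1 (DNA repair/cell cycle alteration). Compound exposure, then growth measured; inhibition expressed relative to vehicle.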

The nature of test [3]: NCI Yeast Anticancer Drug Screen. Data for the sgs1 mgt1 strain (AID 161).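 Further: 0% = growth of cultures given vehicle only.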 Particulars: S. cerevisiae sgs1 mgt1 strain, at 50.0 µM, active compounds read high. The gist of the method: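 Read-out: growth inhibition vs vehicle controls. Cells: mutant yeast strain deficient in DNA damage repair.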
Test [4] can be described thus: NCI Yeast Anticancer Drug Screen. Data for the cln2 rad14 strain (AID 165).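 Further: 0% = growth equal to vehicle treated cultures.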 The following applies: S. cerevisiae cln2 rad14 strain, at 50.0 µM, active compounds read high. In a few lines: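 Compounds are applied to the cln2 rad14 yeast strain, and growth is then compared with that of vehicle-treated cultures to give inhibition.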
The nature of test [5]: NCI Yeast Anticancer Drug Screen. Data for the bub3 strain (AID 167). The following applies: S. cerevisiae bub3 mutant strain, at 50.0 µM, active compounds read high. The gist of the method: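 Yeast carrying a defined mutation is treated with each compound, and growth is compared with that of vehicle-exposed cells to give inhibition.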
Test [6] is described as follows: NCI Yeast Anticancer Drug Screen. Data for the mlh1 rad18 strain (AID 175). The following applies: S. cerevisiae mlh1 rad18 strain growth inhibition; at 50.0 µM; active compounds read high. The gist of the method:
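Read-out is yeast growth inhibition, calculated against vehicle-only controls. The compound was applied to a strain engineered with DNA damage repair alterations.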

On to `CCCCCCCCCCCC(=O)O`, for which the growth inhibition in test [1] was -0.85%; in test [2] it was 0.7%; in test [3], 25.6%; in test [4] it was -7.45%; in test [5], 10.1%; in test [6], 19.2%.

With `CCOC(=O)C(Br)(C(=O)OCC)C(C)C`, the growth inhibition in test [1] was 3.75%; in test [2] it was -0.8%; in test [3], -16.8%; in test [4] it was -16%; in test [5] it was 10.8%; in test [6] it was 9.1%.

Turning to `COC(=O)c1ccccc1S(=O)(=O)NC(C)C`, the growth inhibition in test [1] was 10.8%; in test [2] it was -1.15%; in test [3] it was 16.9%; in test [4], 11.8%; in test [5], -4.7%; in test [6], 25.8%.

With `O=c1cc(S(=O)(=O)Cc2ccccc2)[nH]c(=O)[nH]1`, the growth inhibition in test [1] is 43%; in test [2], 6.75%; in test [3], 0.2%; in test [4] it was -43.6%; in test [5] it was 8.35%; in test [6] it was 31.2%.

Take `COc1cccc(/C=C\c2ccc(O)cc2)c1`: the growth inhibition in test [1] was 87% (active); in test [2], 91% (active); in test [3], 92% (active); in test [4], 92% (active); in test [5], 91.2% (active); in test [6] it was 91.5% (active).

As to `S=c1[nH]nc(-c2ccccc2)n1/N=C\c1ccc(-c2ccc(Cl)cc2)o1`, the growth inhibition in test [1] is 6.4%; in test [2], -21.5%; in test [3], -0.7%; in test [4], 14.8%; in test [5], -2.35%; in test [6], 5.5%.

As for `Cc1ccc(S(=O)(=O)Oc2cccc(C)c2)cc1`, the growth inhibition in test [1] was 1.1%; in test [2], 17.1%; in test [3], 23%; in test [4], -69%; in test [5] it was 14.7%; in test [6] it was 33.7%.

For the molecule `COc1cc(C(=O)C(C)Br)cc(OC)c1OC` (centres undefined), the growth inhibition in test [1] is 3.1%; in test [2], 46.1%; in test [3], 64.9%; in test [4], -23%; in test [5] it was 68.2%; in test [6], 62.4%.

Take `COc1ccc(C2=Nn3c(nc4sc(-c5ccccc5)cc4c3=O)SC2)cc1`: the growth inhibition in test [1] was -16.9%; in test [2] it was -9.15%; in test [3], -25.6%; in test [4], 3.55%; in test [5], -8.05%; in test [6], -16%.

As to `CCOC(=O)NNC(C)(C)C`, the growth inhibition in test [1] was 4.15%; in test [2], 4.35%; in test [3], 4.5%; in test [4], 21.8%; in test [5], -9%; in test [6], -3.7%.

`COc1ccc(C2OC2C(=O)c2ccccc2)cc1` (centres undefined): the growth inhibition in test [1] is 6.75%; in test [2] it was 0.7%; in test [3] it was 19.4%; in test [4], -14.2%; in test [5], 12.3%; in test [6], -1.25%.

Take `CNC(=S)ON1CCCCC1`: the growth inhibition in test [1] is 6.65%; in test [2], 19.9%; in test [3], -23.3%; in test [4] it was -7.95%; in test [5], -5.95%; in test [6], -38.5%.

`COC(=O)c1c(C)cc(OC(=O)c2c(C)cc(OC)c(C)c2OC)c(C)c1O`: the growth inhibition in test [1] is 14.6%; in test [2], 3.5%; in test [3], -2.15%; in test [4] it was 10.4%; in test [5] it was -0.65%; in test [6], 4.65%.

Consider `COc1cc(C2C3=C(COC3=O)OC(C)(C)Oc3cc4c(cc32)OCO4)cc(OC)c1OC` (centres undefined), for which the growth inhibition in test [1] is 4.95%; in test [2], -11.8%; in test [3], 14.8%; in test [4], 52.9%; in test [5], -8.8%; in test [6], 22%.

For the molecule `O=c1c2cnc3c4cccnc4ccc3c2[nH]n1-c1ccccc1`, the growth inhibition in test [1] was -22.6%; in test [2] it was 8.15%; in test [3], 14.2%; in test [4], -15.4%; in test [5] it was -9.85%; in test [6], -2.8%.

As for `CCc1ccc(N=Cc2cc(OC)c(OC)c(OC)c2)cc1`, the growth inhibition was -4.2% in test [1]; 16.4% in test [2]; 29.4% in test [3]; 4.75% in test [4]; 14.2% in test [5]; -6.45% in test [6].

With `Cn1cc(S(=O)(=O)NC(=O)Nc2ccc(Cl)cc2)c2ccccc21`, the growth inhibition was -19.4% in test [1]; -9.85% in test [2]; -1.05% in test [3]; 29.7% in test [4]; -20.1% in test [5]; -13.9% in test [6].

`CC(=O)C1SCC[S+]1C` (centres undefined): the growth inhibition in test [1] is -19.8%; in test [2] it was -7.6%; in test [3], -10.6%; in test [4], 13.4%; in test [5] it was -9.2%; in test [6], -10.8%.

`CC(=O)N(C(C)=O)c1ccc2c3c(cccc13)CC2`: the growth inhibition in test [1] was 0%; in test [2], -3.9%; in test [3] it was 2.6%; in test [4], -19.1%; in test [5] it was 8.1%; in test [6] it was -1.2%.
